# Reference: the supplement of paper PMC13380429
# A number with no mark means an inactive call.
# Tested on: Vero E6 infected with SARS-CoV-2
# Assay: inhibition of SARS-CoV-2 cytopathic effect; higher = more antiviral protection, active = above 15
# Settings: 100 nM; 48 h
row,Structure (SMILES),inhibition of SARS-CoV-2 cytopathic effect [%]
1,CCC(=O)OCC(=O)[C@@]1(OC(=O)CC)[C@@H](C)C[C@H]2[C@@H]3CCC4=CC(=O)C=C[C@]4(C)[C@@]3(Cl)[C@@H](O)C[C@@]21C [beclomethasone-dipropionate],-11.4
2,NC[C@@H](O)CC(=O)O [aminohydroxybutyric-acid],-2.52
3,CC(=O)[C@H]1CC[C@H]2[C@@H]3CC[C@H]4C[C@H](O)CC[C@]4(C)[C@H]3C(=O)C[C@]12C [alfaxalone],-1.95
4,Cc1cc(C)cc(NC(=O)Cc2ccc(OC(C)(C)C(=O)O)cc2)c1 [efaproxiral],1.44
5,O=C(O)[C@H](O)c1ccccc1 [mandelic-acid],3.65
6,C[C@@H]1CN(Cc2ccc(F)cc2)[C@@H](C)CN1C(=O)c1cc2c(C(=O)C(=O)N(C)C)cn(C)c2cc1Cl [talmapimod],-2.57
7,Cc1ccc(-c2csc3ncnc(SCCC(=O)O)c23)cc1,-1.26
8,CC12CCC(C(=O)N(CCCCN3CCN(c4ccccn4)CC3)C1=O)C2(C)C (centres undefined) [piricapiron],-1.87
9,CCC1=C[C@@H]2CN3CCc4c([nH]c5ccccc45)[C@@](C(=O)OC)(C2)[C@@H]13 [catharanthine],0.47
10,O=C(NC1CCN(CCc2c[nH]c3ccccc23)CC1)c1ccccc1 [indoramin],0.6

# Same assay, conditions: 833.33 nM; 48 h
row,Structure (SMILES),inhibition of SARS-CoV-2 cytopathic effect
1,CNC1CC(c2ccc(Cl)c(Cl)c2)c2ccccc21 (centres undefined) [indatraline],-3.42%
2,O=C1c2ccccc2C(Cc2ccncc2)(Cc2ccncc2)c2ccccc21,-2.88%
3,N#Cc1c(N)nc(SCc2csc(-c3ccc(Cl)cc3)n2)c(C#N)c1-c1ccc(OCCO)cc1 [capadenoson],-2.63%
4,NC(=O)c1ncn([C@@H]2O[C@H](CO)[C@@H](O)[C@H]2O)c1O [mizoribine],0.29%
5,Cc1cnc(-c2cnc(NCCNc3ccc(C#N)cn3)nc2-c2ccc(Cl)cc2Cl)[nH]1,3.98%
6,Cc1cccc(C)c1NC(=O)/N=C1\CCCN1C [xilobam],-0.83%
7,O=[N+]([O-])c1cccc2cn[nH]c12 [7-nitroindazole],4.56%
8,Cc1cc2sc(NC(=O)Cc3ccccc3)nc2cc1Cl,0.81%
9,CC(CNC(=O)c1cccnc1)NC(=O)c1cccnc1 (centres undefined) [nicaraven],0.88%
10,Nc1nc(O)c2nc(Br)n([C@@H]3O[C@@H]4COP(=O)(O)O[C@H]4[C@H]3O)c2n1 [8-bromo-cGMP],1.94%
11,C[C@H]1[C@H](C)CC[C@]2(C(=O)O)CC[C@]3(C)C(=CC[C@@H]4[C@@]5(C)C[C@@H](O)[C@H](O)[C@@](C)(CO)[C@@H]5CC[C@]43C)[C@H]12 [asiatic-acid],1.12%
12,COc1cc(-n2c(=S)[nH]c3ccccc3c2=O)c(Cl)cc1Cl [mdivi-1],-0.45%
13,CO/N=C(\C(=O)N[C@@H]1C(=O)N2C(C(=O)OCOC(=O)C(C)(C)C)=C(/C=C\c3scnc3C)CS[C@H]12)c1csc(N)n1 [cefditoren-pivoxil],-1.49%
14,Nc1ncnc2c1c(-c1ccc(Cl)cc1)nn2-c1cccc(-c2cnnn2Cc2cccc(-c3ccccc3)c2)c1,-2.27%
15,CNc1nc(NCc2ccc(NS(C)(=O)=O)cc2Cl)cc(-c2ccccn2)n1,-2.53%
16,N#C/C(=C\c1ccc(O)c(O)c1)C(=O)OCCc1cccs1,-1.53%
17,CN1CCN(CC(=O)N2c3ccccc3C(=O)Nc3cccnc32)CC1 [pirenzepine],-0.6%
18,Cc1cc(Nc2ncnc3ccc(-c4ccc(CNCCS(C)(=O)=O)o4)cc23)ccc1Oc1ccn2ncnc2c1 [HER2-Inhibitor-1],-2.65%
19,CC[C@H](C)[C@@H]1NC(=O)[C@H](Cc2ccc(OC)cc2)NC(=O)CCCSC[C@@H](C(=O)N2CCC[C@H]2C(=O)N[C@@H](CC(C)C)C(=O)NCC(N)=O)NC(=O)[C@H](CC(N)=O)NC(=O)[C@H](CCC(N)=O)NC1=O [carbetocin],1.22%
20,O=C(c1ccc(F)cc1)C1CCN(CCn2c(=S)[nH]c3ccccc3c2=O)CC1 [altanserin],2.37%

row,Structure (SMILES),inhibition of SARS-CoV-2 cytopathic effect
1,N=C(N)c1ccc(/N=N/Nc2ccc(C(=N)N)cc2)cc1 [diminazene-aceturate],-14%
2,O=S(=O)(O)CCS [mesna],5.57%
3,CC(=O)c1cnc2ccc(-c3cc(Cl)c(O)c(Cl)c3)nc2c1N[C@H]1CC[C@H](CN(C)C)CC1,0.11%
4,NC(=O)[C@@H](CC1CC1)[C@@H](CCC(F)(F)F)C(=O)N[C@H]1N=C(c2ccccc2)c2cccc(F)c2NC1=O,-3.05%
5,CC[C@@]1([C@H]2O[C@H]([C@H]3O[C@@](O)(CO)[C@H](C)C[C@@H]3C)C[C@H]2C)CC[C@H]([C@@]2(C)CC[C@]3(C[C@H](O)[C@@H](C)[C@@H]([C@H](C)[C@H](OC)[C@@H](C)C(=O)O)O3)O2)O1,27.6% (active)
6,C[C@H](N)C(=O)N[C@@H](CCC(N)=O)C(=O)O [dipeptamin],0.75%
7,CC(=O)Oc1ccccc1C(=O)Oc1cccc(CO[N+](=O)[O-])c1,0.32%
8,C[C@H]1O[C@@H](O[C@H]2[C@@H](O)C[C@H](O[C@H]3[C@@H](O)C[C@H](O[C@H]4CC[C@@]5(C)[C@H](CC[C@@H]6[C@@H]5C[C@@H](O)[C@]5(C)[C@@H](C7=CC(=O)OC7)CC[C@]65O)C4)O[C@@H]3C)O[C@@H]2C)C[C@H](O)[C@@H]1O [digoxin],-13.3%
9,O=S(=O)(O)c1ccc(-c2c3nc(c(-c4ccc(S(=O)(=O)O)cc4)c4ccc([nH]4)c(-c4ccc(S(=O)(=O)O)cc4)c4nc(c(-c5ccc(S(=O)(=O)O)cc5)c5ccc2[nH]5)C=C4)C=C3)cc1,-6.51%
10,CCC(=O)OCC(=O)[C@@]1(OC(=O)CC)[C@@H](C)C[C@H]2[C@@H]3CCC4=CC(=O)C=C[C@]4(C)[C@@]3(Cl)[C@@H](O)C[C@@]21C [beclomethasone-dipropionate],-9.54%
11,NC[C@@H](O)CC(=O)O [aminohydroxybutyric-acid],-2.28%
12,CC(=O)[C@H]1CC[C@H]2[C@@H]3CC[C@H]4C[C@H](O)CC[C@]4(C)[C@H]3C(=O)C[C@]12C [alfaxalone],-1.55%
13,Cc1cc(C)cc(NC(=O)Cc2ccc(OC(C)(C)C(=O)O)cc2)c1 [efaproxiral],1.37%
14,O=C(O)[C@H](O)c1ccccc1 [mandelic-acid],2.65%
15,C[C@@H]1CN(Cc2ccc(F)cc2)[C@@H](C)CN1C(=O)c1cc2c(C(=O)C(=O)N(C)C)cn(C)c2cc1Cl [talmapimod],-0.03%
16,Cc1ccc(-c2csc3ncnc(SCCC(=O)O)c23)cc1,1.22%
17,CC12CCC(C(=O)N(CCCCN3CCN(c4ccccn4)CC3)C1=O)C2(C)C (centres undefined) [piricapiron],0.95%
18,CCC1=C[C@@H]2CN3CCc4c([nH]c5ccccc45)[C@@](C(=O)OC)(C2)[C@@H]13 [catharanthine],0.93%
19,O=C(NC1CCN(CCc2c[nH]c3ccccc23)CC1)c1ccccc1 [indoramin],-1.28%
